The source made the active and inactive calls. Rule for the calls: active = hit-call score of the fitted dose curve at least 0.9, where 1 is the maximum; inactive = score below 0.9.

Sequence of human AMPKalpha1 CAMK Kinase, PRKAA1 (gene 5562) (Q13131 whole entry, looked up): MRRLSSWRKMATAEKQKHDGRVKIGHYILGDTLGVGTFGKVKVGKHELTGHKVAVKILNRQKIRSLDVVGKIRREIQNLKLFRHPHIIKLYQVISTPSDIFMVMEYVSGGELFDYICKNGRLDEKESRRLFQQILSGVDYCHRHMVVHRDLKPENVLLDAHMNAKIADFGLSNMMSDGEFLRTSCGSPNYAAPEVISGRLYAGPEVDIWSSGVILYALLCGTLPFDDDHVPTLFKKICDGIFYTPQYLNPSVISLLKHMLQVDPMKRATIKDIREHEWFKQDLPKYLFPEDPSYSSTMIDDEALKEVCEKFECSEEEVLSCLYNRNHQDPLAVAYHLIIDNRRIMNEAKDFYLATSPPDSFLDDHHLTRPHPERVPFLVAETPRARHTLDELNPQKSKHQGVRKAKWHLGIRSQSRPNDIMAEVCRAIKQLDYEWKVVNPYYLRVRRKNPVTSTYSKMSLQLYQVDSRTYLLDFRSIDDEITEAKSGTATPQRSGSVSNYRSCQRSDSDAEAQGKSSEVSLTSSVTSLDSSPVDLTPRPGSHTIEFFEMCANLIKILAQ

The assay concerns the target human AMPKalpha1 CAMK Kinase, PRKAA1 (gene 5562) (UniProt Q13131). Put plainly: ERF_KP_ENZ_hPRKAA1: Eurofins (ERF) Enzymatic Radiometric [10 uM ATP] KinaseProfiler LeadHunter Assay for human AMPKalpha1 CAMK Kinase. The procedure: ERF_KP_ENZ_hPRKAA1 is a biochemical, single-readout assay that uses extracted gene-proteins in a cell-free assay. Measurements were taken 0.66 hour after chemical dosing in a 96-well plate. See AMPKalpha1 Human CAMK Kinase Enzymatic Radiometric Assay [10 uM ATP], KinaseProfiler.ERF_KP_ENZ_hPRKAA1 is an assay component calculated from the ERF_KP_ENZ_hPRKAA1 assay. It is designed to measure enzyme activity using a type of enzyme reporter as detected by scintillation counting with radiometry technology.Data from the assay component ERF_KP_ENZ_hPRKAA1 was analyzed at the assay endpoint, ERF_KP_ENZ_hPRKAA1, in the positive analysis fitting direction relative to DMSO as the negative control and baseline of activity. Using a type of enzyme reporter, loss-of-signal activity can be used to understand changes in enzymatic activity as they relate to gene PRKAA1. To generalize the intended target to other relatable targets, this assay endpoint is annotated to the kinase intended target family, where the subfamily is serine/threonine kinase.
AMPK (a1, b1, g1) (h) is incubated with 8 mM MOPS pH 7.0, 0.2 mM EDTA, 200 uM AMP, 100 uM […], 10 mM MgAcetate and [gamma-33P]-ATP (specific activity and concentration as required). The reaction is initiated by the addition of the Mg/ATP mix. […]
As a reminder, the AC50 is the concentration giving half of the maximal activity seen. Regarding `O=C(/C=C/c1ccc(O)cc1)CC(=O)/C=C/c1ccc(O)cc1`, the AC50 is 0.298 nM (active).

These data come from PubChem BioAssay AID2284118 (EPA ToxCast).
